# Source: publication PMC4336329 (PLoS ONE, 2015)
# Hit rate of the full screen: of about 310,000 compounds, about 14,000 (4.5%) showed an effect of 50% or more. Effects have a minus sign here. This is one part of a sample in which strong results are shown more often than they occur.
# Biological target: human ether-à-go-go-related gene (hERG) potassium channel (human, UniProt Q12809)
# Assay: primary screen, population patch clamp on CHO cells stably expressing hERG; higher = less effect of the substance
# 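Note: peak tail current of the secondary pulse compared with the same well before compound.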
# Chain of human ether-à-go-go-related gene (hERG) potassium channel (Q12809 whole entry, looked up): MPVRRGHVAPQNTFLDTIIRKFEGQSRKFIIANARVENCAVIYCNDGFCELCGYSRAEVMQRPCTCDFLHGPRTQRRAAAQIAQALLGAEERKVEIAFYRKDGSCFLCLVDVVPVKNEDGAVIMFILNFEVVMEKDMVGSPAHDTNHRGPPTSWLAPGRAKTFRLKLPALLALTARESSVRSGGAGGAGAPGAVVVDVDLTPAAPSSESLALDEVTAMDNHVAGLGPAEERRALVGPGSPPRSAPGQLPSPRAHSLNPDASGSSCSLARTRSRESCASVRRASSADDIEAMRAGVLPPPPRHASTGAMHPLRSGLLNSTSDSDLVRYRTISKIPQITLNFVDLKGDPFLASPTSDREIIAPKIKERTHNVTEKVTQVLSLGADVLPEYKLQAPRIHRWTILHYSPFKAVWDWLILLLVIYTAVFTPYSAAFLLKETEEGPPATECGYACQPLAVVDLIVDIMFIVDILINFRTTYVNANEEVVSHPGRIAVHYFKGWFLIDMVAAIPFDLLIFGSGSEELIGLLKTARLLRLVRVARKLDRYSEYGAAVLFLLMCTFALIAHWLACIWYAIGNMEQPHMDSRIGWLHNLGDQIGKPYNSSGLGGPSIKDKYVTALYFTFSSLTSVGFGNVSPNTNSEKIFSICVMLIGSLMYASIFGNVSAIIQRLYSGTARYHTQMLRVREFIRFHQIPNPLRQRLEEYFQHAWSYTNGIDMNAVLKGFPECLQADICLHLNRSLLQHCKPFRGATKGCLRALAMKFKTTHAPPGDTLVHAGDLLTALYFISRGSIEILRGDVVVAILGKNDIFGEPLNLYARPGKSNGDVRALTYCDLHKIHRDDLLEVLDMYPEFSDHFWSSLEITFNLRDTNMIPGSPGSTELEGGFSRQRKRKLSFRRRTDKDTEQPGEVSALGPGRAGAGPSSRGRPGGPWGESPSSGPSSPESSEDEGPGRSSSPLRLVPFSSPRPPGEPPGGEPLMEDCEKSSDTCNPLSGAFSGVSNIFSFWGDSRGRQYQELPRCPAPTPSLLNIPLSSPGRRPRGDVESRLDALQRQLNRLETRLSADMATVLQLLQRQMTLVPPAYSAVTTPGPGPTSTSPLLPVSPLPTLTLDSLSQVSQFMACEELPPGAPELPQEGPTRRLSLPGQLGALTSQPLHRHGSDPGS
row,Structure (SMILES),"hERG current change (%, negative = inhibition) at 10uM [%]"
1,Cc1cccc(-c2noc(CNC(=O)Nc3ccc(F)cc3)n2)c1,8.56
2,CC(=O)N1CCC2(CC1)CC(=O)c1cc(OCC(=O)N3CCC4(CC3)OCCO4)ccc1O2,18.5
3,Cc1ccc(S(=O)(=O)N2CCCCC2)cc1NC(=O)CSc1nnc(N)s1,-20.2
4,CCOC(=O)N1CCN(c2nc(-c3ccccc3)c3cc(C)ccc3n2)CC1,-8.98
5,COc1cc(/C=N/NC(=O)c2csc3c2CCCC3)ccc1OCCN1CCOCC1,-31.9
6,CC(NC(=O)C1CCN(C(=O)c2ccc(F)cc2)CC1)c1ccc(-n2ccnc2)cc1 (stereo not shown),-64.7
7,O=c1[nH]c(/C=C/c2cccc3ccccc23)nc2ccccc12,36.4
8,COc1ccc(OC)c(NC(=O)C2C3CC4OC(=O)C2C4C3)c1 (stereo not shown),11.2
9,CCCCN(C)C(=O)c1nc2ccccn2c1CN1CCN(c2ncccn2)CC1,-10.2
10,O=C1NC(=O)/C(=C\c2ccc(OCc3cnc(Cl)s3)cc2)S1,19.9
11,Cc1ccc2c(c1)C(O)(CC(=O)c1ccc(C)s1)C(=O)N2 (stereo not shown),21.4
12,Cc1sc2nc(CN3CCCC3)nc(N3CCN(S(=O)(=O)c4cccs4)CC3)c2c1C,-70.7
13,O=C(CSc1nnc2c(Cl)cc(C(F)(F)F)cn12)NCc1ccc(F)cc1,-4.27
14,Cc1ccc(S(=O)(=O)N2CCN(Cc3cc(=O)n4ccccc4n3)CC2)c(C)c1,-80.6
15,O=C1CCN(CCc2ccccc2)CCN1[C@H](CSc1ccc(Br)cc1)Cc1ccccc1,-74.6
16,CCN(CC)CCCn1c(SCC(=O)Nc2cccc(F)c2)nnc1-c1ccoc1C,-68.2

row,Structure (SMILES),"hERG current change (%, negative = inhibition) at 10uM [%]"
1,c1ccc(Cc2nn3c(-c4ccncc4)nnc3s2)cc1,-38.6
2,CCOc1ccc(S(=O)(=O)N2CCOCC2)cc1NS(=O)(=O)c1ccc(OC)c([N+](=O)[O-])c1,-41.7
3,Cn1c(CN2CCOCC2)nc2cc(NC(=O)COc3ccccc3)ccc21,-0.505
4,Cc1ccc(NCC(O)C(O)C(O)CO)cc1C (stereo not shown),14.9
5,CN(C)CCCn1c(SCC(=O)N2CC(=O)Nc3ccccc32)nc2ccccc2c1=O,-17.6
6,O=C(C[n+]1cccc(NC(=O)c2ccccc2)c1)c1ccccc1.[Br-],-18.1
7,Cn1c(CN2CCCCC2)nc2cc(NC(=O)c3cccs3)ccc21,-31.2
8,Cc1ccc(NC2CCCN(C(=O)c3snnc3C)C2)cc1C (stereo not shown),0.46
9,COc1ccc2nc(NC(=O)Cc3ccc(OC)c(S(=O)(=O)N4CCOCC4)c3)sc2c1,-22.1
10,O=C(CN(Cc1ccco1)C(=O)c1ccc(F)cc1F)Nc1ccccc1C(F)(F)F,-21.5
11,CCOC(=O)C1(CCOc2ccccc2)CCN(C(=O)c2ccc(-n3cccn3)cc2)CC1,-78.9
12,Cl.O=C(CN1CCCC1)Nc1ccc2c(c1)CCC2,-1.69
13,O=C(c1cnc2nc3ccccc3n2c1)c1cc(F)ccc1O,2.44
14,CCOc1ccc(C2=Nn3c(nnc3-c3ccccc3OC)SC2)cc1,-63.4
15,CCOc1ccc(S(=O)(=O)N(C)c2ccc(OCC(=O)Nc3nccs3)cc2)cc1,10.1
